Screening data deposited in PubChem BioAssay by several laboratories.
CYP2C19 inh: blocks human cytochrome P450 2C19. 96,000 tested, 21% active. AID 778. inhibition, % at 5 µM. CYP2C19 Supersomes, luciferin-H EGE luminescence, 30 min. P33261;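 active = CYP2C19 inhibition above a set limit at 5 µM in the primary screen, cut at about 50% in these data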
CYP2C9 inh: human CYP2C9 inhibition; CYP2C9 Supersomes, luciferin-H conversion, luminescence; inhibition, % at 5 µM; 96,000 tested, 20% active; AID 777;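 active = blocking of liver enzyme CYP2C9 beyond about 50% at 5 µM, limit read from the data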
Target sequence (P11712 whole entry, looked up): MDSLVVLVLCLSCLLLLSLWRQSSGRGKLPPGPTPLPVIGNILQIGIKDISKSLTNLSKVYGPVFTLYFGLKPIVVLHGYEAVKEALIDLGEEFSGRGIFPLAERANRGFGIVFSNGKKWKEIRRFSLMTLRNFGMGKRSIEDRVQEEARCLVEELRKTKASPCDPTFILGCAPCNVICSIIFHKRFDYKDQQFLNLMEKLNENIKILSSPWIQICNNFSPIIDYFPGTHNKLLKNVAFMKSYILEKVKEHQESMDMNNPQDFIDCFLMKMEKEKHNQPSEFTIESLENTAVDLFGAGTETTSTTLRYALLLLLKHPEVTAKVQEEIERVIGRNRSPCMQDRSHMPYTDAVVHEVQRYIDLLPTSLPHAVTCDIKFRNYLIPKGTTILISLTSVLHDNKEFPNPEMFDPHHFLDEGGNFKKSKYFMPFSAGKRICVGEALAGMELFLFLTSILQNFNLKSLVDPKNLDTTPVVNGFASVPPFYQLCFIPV
CYP2C9 act: increases human cytochrome P450 2C9 activity; recombinant CYP2C9, luciferin-H conversion, luminescence; active compounds read high; factor 1 = untreated enzyme, 0 = blocked; activation factor at 5 µM; 96,000 tested, 1.4% active;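 active = activation factor of 2 or more for CYP2C9 at a 5 µM dose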
CYP2C19 activ: cytochrome P450 2C19 (human) activation; AID 1025; 96,000 tested, under 10 active; recombinant CYP2C19, luciferin-H EGE luminescence; active compounds read high; 0 = fully inhibited enzyme, 1 = untreated enzyme; activation factor at 5 µM; P33261;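 active = activation factor of at least 2 at 5 µM in the primary screen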
Measles CPE: protection of cells from measles virus; 140,000 tested, 1.5% active; protection (pct of control), % at 4 µM; Measles virus-infected cells, CPE protection, absorbance; AID 841; in the data active = protection mostly above about 24%, no sharp cut-off; inactive = mostly below about 26%
Numbers stand for hits; – = inactive; · = no result shown. Compounds with a hit are over-represented: about 22% of the library has one in this group of screens.

SMILES	CYP2C19 inh	CYP2C9 inh	CYP2C9 act	CYP2C19 activ	Measles CPE
c1ccc(-n2cnc3cc(NCc4ccccn4)ccc32)cc1	85	74	–	–	–
O=c1c2cc(F)ccc2[nH]c(=S)n1CCCN1CCOCC1	66.7	–	–	–	–
CCNS(=O)(=O)c1cc(OC)ccc1OC	85.2	89.6	–	–	–
CCCCC(=O)Nc1cc(OC)c(NC(=O)C2CCCCC2)cc1OC	71	99	–	–	–
FC(F)(F)c1cccc(N2CCN(Cc3ccoc3)CC2)c1	66.9	53.7	–	–	–
CC(C)CCCNc1nc(N2CCOCC2)nc(N2CCOCC2)n1	–	–	–	–	–
CC(C)NCCOCCSc1ccc(Cl)cc1	–	–	–	–	–
Cc1cc(C(C#N)c2cccc(Cl)c2)n2ncnc2n1 (centres undefined)	–	–	–	–	–
COc1ccc(CNC(=O)C(=O)NCC2OCCN2S(=O)(=O)c2cccs2)cc1 (centres undefined)	·	·	·	·	–
CCOc1ccc2nc(SCC(=O)c3cccs3)sc2c1	55	–	–	–	–
N#Cc1nc(COc2ccc(F)cc2)oc1N1CCC(Cc2ccccc2)CC1	–	70.1	–	–	–
COc1cc2c(cc1OC)CN(Cc1cc(=O)n3cc(C)ccc3n1)CC2	–	–	–	–	·
Cc1c(NC(=O)CCC(=O)N2CCCCC2)c(=O)n(-c2ccccc2)n1C	–	–	–	–	–
O=C(CCNc1ccc(F)cc1)c1ccco1	65	–	–	–	–
O=C(/C=C/c1ccco1)NC(=S)Nc1ccc(Cl)cn1	–	–	–	–	–
Cc1ccc(NC(=O)CSc2nnc(Cn3cnc4ccccc43)o2)cc1	–	64.7	–	–	–
Cc1nn(-c2ccccc2)c(Cl)c1C(=O)OC(C)C(=O)NC(=O)NC1CCCCC1 (centres undefined)	–	54.9	–	–	–
CCOc1cccc(/C=N/Nc2ccc(S(=O)(=O)N(CC)CC)cn2)c1O	·	·	·	·	–
CCCC(=N)C1=C(O)CC(CC(C)SCC)CC1=O (centres undefined)	82	66	–	–	–
CCOc1ccc(N=C(NC#N)SC)cc1	70	–	–	–	–
COc1cccc(S(=O)(=O)Nc2ccc(C(=O)N3CCOCC3)cc2)c1	–	–	–	–	–
Cc1ccc(S(=O)(=O)NCc2ccc(C(=O)N3CCCC3)cc2)cc1	·	·	·	·	–
COc1ccc(CNC(=O)c2cnn3c(C(F)F)cc(C)nc23)cc1OC	57	–	–	–	–
CCS(=O)(=O)CCSC(=N)N	–	–	–	–	–
O=C(CCCCCN1C(=O)c2ccccc2C1=O)NCc1ccccn1	–	–	–	–	–
SMILES	CYP2C19 inh	CYP2C9 inh	CYP2C9 act	CYP2C19 activ	Measles CPE
CC(=O)N1c2ccccc2C(=O)C1N1CCCCC1 (centres undefined)	–	–	–	–	–
CC(=O)Nc1sc2c(c1C#N)CCCC2	–	–	–	–	–
CCOC(=O)N1CCC(N2C(=O)c3ccccc3C2Nc2cccnc2)CC1 (centres undefined)	–	–	–	–	–
C=C(C)Cn1c(C2CC(=O)N(Cc3ccccc3)C2)nc2ccccc21 (centres undefined)	55.4	70.8	–	–	·
NC(=O)N1CC(O)CC1C(=O)Nc1ccc(Cl)c(Cl)c1 (centres undefined)	·	·	·	·	–
O=C1CC(Sc2nnc(-c3ccccc3)o2)C(=O)N1c1ccccc1 (centres undefined)	–	–	–	–	–
C=CCSc1nc2c(c(=O)n(C)c(=O)n2C)n1CC	–	–	–	–	–
Cc1ccc(-c2ccc(CCC(=O)O)n2Cc2ccco2)cc1	–	57	–	–	–
CSc1cc(N2CCOCC2)nc(-c2ccccc2Cl)n1	·	·	·	·	–
CCC(=O)Nc1nc(C)c(C(=O)NC2CCCCC2)s1	·	·	·	·	–
COc1ccc(CCNC(=O)CCNS(=O)(=O)c2cccc3nonc23)cc1OC	72	–	–	–	–
O=c1[nH]n(CC2COC3(CCCCC3)O2)c(=O)c2ccccc12 (centres undefined)	75.8	–	–	–	–
C=Cn1ccnc1P(=S)(c1ccc2c(c1)c1ccccc1n2CC)c1nccn1C=C	–	–	–	–	–
CCOC(=O)Cn1c(=O)oc2cc(S(=O)(=O)NCCC(C)C)ccc21	–	80	–	–	–
COc1ccccc1OCCn1c(CO)nc2ccccc21	55.8	–	–	–	–
COC(=O)C1=C(N)Oc2cc(C)n(Cc3ccccc3)c(=O)c2C1c1ccccc1 (centres undefined)	–	75	–	–	–
CN(C)c1nc(OCCOC(=O)c2ccccc2)nc(N(C)C)n1	99	70	–	–	–
CC(=O)Nc1cccc(Oc2cc(C#N)c(C#N)cc2N2CCCCCC2)c1	96	100	–	–	–
Cn1ncc(C#N)c1NC(=O)c1cc(-c2ccccc2Cl)on1	–	–	–	–	–
CC(=O)c1c(C)[nH]c(C(=O)CSc2nnc(-c3ccco3)n2Cc2ccccc2)c1C	73	70	–	–	–
Cc1cc(-c2ccccc2)nc(N(C)NC(=O)c2ccc(Cl)cc2)c1S(C)(=O)=O	–	–	–	–	–
CCNC(=O)c1ccccc1NC(=O)c1cccc(S(=O)(=O)N2CCOCC2)c1	·	·	·	·	–
COc1ccc(OC)c(/C=N/NC(=O)c2cc[n+](Cc3ccccc3)cc2)c1	·	·	·	·	–
CCOC(=O)N1CCN(Cc2c(F)cccc2F)CC1	76	–	–	–	–
O=C(CN1C(=O)c2ccccc2S1(=O)=O)N1CCN(c2ccc(F)cc2)CC1	–	–	–	–	–
SMILES	CYP2C19 inh	CYP2C9 inh	CYP2C9 act	CYP2C19 activ	Measles CPE
Cc1nn(-c2ccccc2)c2c1C1(C(=O)N(C(C)C)c3ccccc31)C(C#N)=C(N)O2 (centres undefined)	–	–	–	–	–
COc1ccc(S(=O)(=O)N(CC(=O)NCc2ccco2)C2CCCCC2)cc1OC	86	–	–	–	–
CCOC(=O)Nc1ccccc1C(=O)N1CCOCC1	–	–	–	–	–
O=C(O)c1ccc(N2CCCCC2)cc1	–	–	–	–	–
O=[N+]([O-])c1ccc(NCCNc2ccc(Cl)nn2)cc1	–	–	–	–	–
Cc1ccc(N(CC(=O)N2CC(=O)Nc3ccccc32)S(=O)(=O)c2ccc3c(c2)OCCO3)cc1	·	·	·	·	–
COc1ccc(NC(=O)CN2CCCCC2)cc1	77	–	–	–	–
O=C(CCCCCNc1nc(=S)[nH]c2ccccc12)N1CCN(c2ccccn2)CC1	57	62	–	–	–
O=C(NCCC(=O)N1CCN(c2ncccn2)CC1)c1ccccc1Cl	–	54	–	–	–
COc1cccc(C2CC(c3ccccc3C)n3nc(N)nc3N2)c1 (centres undefined)	–	–	–	–	–
N#CC1=C(N)N(c2ccccc2Sc2ccccc2)C(=O)C1	–	–	–	–	–
COc1ccc(NC(=O)CN2CCN(c3ccc(Cl)cc3)CC2)c(OC)c1	–	–	–	–	–
O=C(NNC(=S)NCc1ccco1)c1ccc(Cl)s1	–	55	–	–	–
O=C(O)c1ccc(CNc2ccccc2C(=O)O)cc1	–	–	–	–	–
